Results as given in PubChem BioAssay (NCI).
About 83,000 compounds went through this panel and 20% of them were active in at least one assay; those are over-represented in the sample as a whole.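 48-hour exposure, single concentration, 96-well plates; percent growth endpoint where 0 means no net growth. Active: below 10.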 Active and inactive are the calls of the source.

Columns and labels:
Experiment in all cases: NCI-60 one-dose screen, 48 h (100 = growth as untreated, 0 = no growth, -100 = all killed)
Settings in all cases: 10 µM unless noted
NCI-H23 lung = test system: NCI-H23 lung
NCI-H226 lung = test system: NCI-H226 lung
NCI-H322M lung = test system: NCI-H322M lung
HOP-62 NSCLC = test system: HOP-62 NSCLC
NCI-H460 lung = test system: NCI-H460 lung
HOP-92 NSCLC = test system: HOP-92 NSCLC
NCI-H522 lung = test system: NCI-H522 lung
A549/ATCC NSCLC = test system: A549/ATCC NSCLC
786-0 renal = test system: 786-0 renal
COLO 205 colon = test system: COLO 205 colon

Measured: growth

Cc1ccc(-c2cc3c(SCC(=O)Nc4cc(C(F)(F)F)ccc4Cl)nccn3n2)cc1
inactive: NCI-H23 lung 74.2% | NCI-H226 lung 54% | NCI-H322M lung 31% | HOP-62 NSCLC 43.3% | NCI-H460 lung 14.2% | HOP-92 NSCLC 28.6% | NCI-H522 lung 42.7% | A549/ATCC NSCLC 36% | 786-0 renal 54.7% | COLO 205 colon 27%

C=C1C(=O)O[C@H]2[C@H]1CC/C(CNC(=O)c1cc3cc(OC)ccc3[nH]1)=C\CC[C@@]1(C)O[C@@H]21
inactive: NCI-H322M lung 65.4% | HOP-62 NSCLC 46.9% | NCI-H460 lung 19.3% | A549/ATCC NSCLC 18.5%
active: NCI-H23 lung -54.8% | NCI-H226 lung -40.5% | HOP-92 NSCLC -67.3% | NCI-H522 lung -67.5% | 786-0 renal -67.2% | COLO 205 colon -73.6%

COc1cc(Nc2c(C#N)cnc3cc(OCCCN4CCN(C)CC4)c(OC)cc23)c(Cl)cc1Cl
inactive: NCI-H23 lung 61.5% | NCI-H226 lung 78.4% | NCI-H322M lung 13.3% | HOP-62 NSCLC 61.3% | NCI-H460 lung 38.6% | HOP-92 NSCLC 98% | NCI-H522 lung 14.5% | A549/ATCC NSCLC 36.1% | 786-0 renal 67.7%
active: COLO 205 colon 6.9%

Cn1ccnc1C(=O)/C=C/c1ccc(CC(=O)Nc2ccc(S(F)(F)(F)(F)F)cc2)cc1
active: NCI-H23 lung -12.7% | NCI-H226 lung -15.3% | NCI-H322M lung -5.16% | HOP-62 NSCLC -73% | NCI-H460 lung -37.9% | HOP-92 NSCLC 5.09% | NCI-H522 lung -51.1% | A549/ATCC NSCLC -33.7% | 786-0 renal -82.7% | COLO 205 colon -55.2%

CNC(=O)c1cc(COc2nnc(Nc3ccc(Cl)cc3)c3ccoc23)ccn1
active: HOP-62 NSCLC -75.2% | HOP-92 NSCLC -5.53% | 786-0 renal -27.1%
inactive: NCI-H23 lung 62.2% | NCI-H226 lung 21.3% | NCI-H322M lung 45.4% | NCI-H460 lung 31.2% | NCI-H522 lung 10.4% | A549/ATCC NSCLC 35.3% | COLO 205 colon 72.4%

C=CC(=O)N1CCC[C@H](n2c(=O)n(-c3ccc(Oc4ccccc4)cc3)c3c(N)ncnc32)C1
inactive: NCI-H23 lung 92.7% | NCI-H226 lung 79.1% | NCI-H322M lung 19.3% | HOP-62 NSCLC 82.8% | NCI-H460 lung 96.2% | HOP-92 NSCLC 85.7% | NCI-H522 lung 11.3% | A549/ATCC NSCLC 58.3% | 786-0 renal 85.3% | COLO 205 colon 93.1%

Cc1[nH]c(/C=C2\C(=O)Nc3ccc(F)cc32)c(C)c1C(=O)NC[C@H](O)CN1CCOCC1
active: COLO 205 colon -8.22%
inactive: NCI-H23 lung 27.1% | NCI-H226 lung 47.8% | NCI-H322M lung 26.2% | HOP-62 NSCLC 25.7% | NCI-H460 lung 19% | HOP-92 NSCLC 14.5% | NCI-H522 lung 45.4% | A549/ATCC NSCLC 27.4% | 786-0 renal 35.6%

C[C@]12O[C@H](C[C@]1(O)CO)n1c3ccccc3c3c4c(c5c6ccccc6n2c5c31)CNC4=O
active: NCI-H23 lung -58.3% | NCI-H226 lung -68.8% | NCI-H322M lung -32.1% | HOP-62 NSCLC -63% | NCI-H460 lung -61.3% | HOP-92 NSCLC -26.3% | NCI-H522 lung -56.2% | A549/ATCC NSCLC -29.9% | 786-0 renal -87.5% | COLO 205 colon -84.9%

O=C(COc1ccc(/C=C2\Cc3ccc(Cl)cc3C2=O)cc1)Nc1nccs1
active: NCI-H522 lung -7.85%
inactive: NCI-H23 lung 88.9% | NCI-H226 lung 98.4% | NCI-H322M lung 118% | HOP-62 NSCLC 101% | NCI-H460 lung 95.2% | HOP-92 NSCLC 77.5% | A549/ATCC NSCLC 83.7% | 786-0 renal 95.8% | COLO 205 colon 124%

Cc1csc(-c2nnc(Nc3ccc(Oc4ncccc4-c4ccnc(N)n4)cc3)c3ccccc23)c1
inactive: NCI-H23 lung 54.6% | NCI-H226 lung 72.5% | NCI-H322M lung 30.5% | HOP-62 NSCLC 14.6% | NCI-H460 lung 25.3% | HOP-92 NSCLC 85.5% | NCI-H522 lung 30.8% | A549/ATCC NSCLC 26.6% | 786-0 renal 67.9%
active: COLO 205 colon -4.72%

C[C@@H](Nc1cc(F)cc(F)c1)c1cc(C(=O)N(C)C)cc2c(=O)cc(N3CCOCC3)oc12
inactive: NCI-H23 lung 76.6% | NCI-H226 lung 83.7% | NCI-H322M lung 31.5% | HOP-62 NSCLC 59.3% | NCI-H460 lung 43.1% | HOP-92 NSCLC 27.3% | NCI-H522 lung 59.7% | A549/ATCC NSCLC 34.9% | 786-0 renal 12.7% | COLO 205 colon 46.6%

Cc1cc2c(F)c(Oc3ncnn4cc(OC[C@@H](C)OC(=O)[C@H](C)N)c(C)c34)ccc2[nH]1
active: COLO 205 colon -6.99%
inactive: NCI-H23 lung 27.6% | NCI-H226 lung 50.2% | NCI-H322M lung 41.1% | HOP-62 NSCLC 34.8% | NCI-H460 lung 38.7% | HOP-92 NSCLC 39.2% | NCI-H522 lung 58.1% | A549/ATCC NSCLC 35.8% | 786-0 renal 72.3%

N#Cc1c(-c2ccc(C(F)(F)F)cc2)cc(NCC2CCS(=O)(=O)CC2)n2c1nc1ccccc12
inactive: NCI-H23 lung 88.8% | NCI-H226 lung 93.7% | NCI-H322M lung 100% | HOP-62 NSCLC 86.4% | NCI-H460 lung 96.8% | HOP-92 NSCLC 80.9% | NCI-H522 lung 64.5% | A549/ATCC NSCLC 77% | 786-0 renal 84.6% | COLO 205 colon 96.6%

CCCC(=O)OCC1OC(n2cnc3c(=S)nc[nH]c32)C(OC(=O)CCC)C1OC(=O)CCC (stereo not given)
active: NCI-H522 lung -12.7%
inactive: NCI-H23 lung 29.4% | NCI-H226 lung 32.5% | NCI-H322M lung 35.4% | HOP-62 NSCLC 24.1% | NCI-H460 lung 54.9% | HOP-92 NSCLC 17.9% | A549/ATCC NSCLC 83.9% | 786-0 renal 22.3% | COLO 205 colon 67.3%

CC(C)CC(=O)Nc1n[nH]c2c1CN(C(=O)C1CCN(C)CC1)C2(C)C
active: NCI-H23 lung 0.542% | NCI-H226 lung 7.08% | HOP-62 NSCLC -14.3% | NCI-H460 lung 7.12% | HOP-92 NSCLC -3.08% | NCI-H522 lung -27.9% | A549/ATCC NSCLC 7.25% | 786-0 renal 3.99% | COLO 205 colon -76.4%
inactive: NCI-H322M lung 24.4%

O=C(CNc1nc(-c2ccc(Cl)cc2)cs1)Nc1ccc(-c2nc3ccccc3s2)cc1
inactive: NCI-H23 lung 87.6% | NCI-H226 lung 80.3% | NCI-H322M lung 91.6% | HOP-62 NSCLC 106% | NCI-H460 lung 91.3% | HOP-92 NSCLC 92.9% | NCI-H522 lung 93.1% | A549/ATCC NSCLC 99% | 786-0 renal 109% | COLO 205 colon 93.8%

Cc1ccccc1N1C(c2ccccc2)=NNC12C=CC(=O)C=C2Cl (stereo not given)
inactive: NCI-H23 lung 98.1% | NCI-H226 lung 115% | NCI-H322M lung 95.4% | HOP-62 NSCLC 98.3% | NCI-H460 lung 115% | HOP-92 NSCLC 114% | NCI-H522 lung 95.2% | A549/ATCC NSCLC 75.5% | 786-0 renal 106% | COLO 205 colon 99.3%

C=CC(=O)N(C)[C@H]1C[C@H]2OC(C)(C1OC)n1c3ccccc3c3c4c(c5c6ccccc6n2c5c31)C(=O)NC4 (stereo not given in full)
active: NCI-H23 lung 4.64% | NCI-H226 lung -60.7% | NCI-H322M lung 6.29% | HOP-62 NSCLC -15.4% | NCI-H460 lung 1.35% | HOP-92 NSCLC -21.8% | NCI-H522 lung -54.5% | A549/ATCC NSCLC 9.49% | 786-0 renal -74.2% | COLO 205 colon -75.3%

CCCc1cc2cc(-n3nc(C)c4c3CC(C)(C)CC4=O)cc(NC3CCC(O)CC3)c2c(=O)[nH]1 (stereo not given)
inactive: NCI-H23 lung 29.8% | NCI-H226 lung 33.8% | NCI-H322M lung 58.2% | HOP-62 NSCLC 28.5% | NCI-H460 lung 17.6% | NCI-H522 lung 40.8% | A549/ATCC NSCLC 21% | 786-0 renal 26.1%
active: HOP-92 NSCLC -25.7% | COLO 205 colon -10.1%

COc1cc(Nc2ncc(F)c(Nc3ccc4c(n3)NC(=O)C(C)(C)O4)n2)cc(OC)c1OC
inactive: NCI-H23 lung 52.1% | NCI-H226 lung 12.2% | NCI-H322M lung 41.8% | HOP-62 NSCLC 27.3% | NCI-H460 lung 65% | A549/ATCC NSCLC 26.8% | 786-0 renal 29% | COLO 205 colon 18.9%
active: HOP-92 NSCLC 2.19% | NCI-H522 lung 6.57%

CCN1CCN(CCCN(C[C@H]2Cc3ccccc3CN2)[C@H]2CCCc3cccnc32)CC1
inactive: NCI-H23 lung 101% | NCI-H226 lung 83.7% | NCI-H322M lung 79.7% | HOP-62 NSCLC 65.2% | NCI-H460 lung 89.8% | HOP-92 NSCLC 60.3% | NCI-H522 lung 89.3% | A549/ATCC NSCLC 90.9% | 786-0 renal 83.3% | COLO 205 colon 97.2%

Cn1cnc(-c2cc3nccc(Oc4ccc(NC(=S)NC(=O)Cc5ccccc5)cc4F)c3s2)c1
inactive: NCI-H23 lung 72.5% | NCI-H226 lung 54.5% | NCI-H322M lung 108% | HOP-62 NSCLC 78.9% | NCI-H460 lung 93.5% | HOP-92 NSCLC 50.2% | NCI-H522 lung 41.5% | A549/ATCC NSCLC 53.9% | 786-0 renal 98.1% | COLO 205 colon 89%

N#Cc1ccc(-n2nnc3ccccc32)cc1C#N
inactive: NCI-H23 lung 94% | NCI-H226 lung 96.7% | NCI-H322M lung 111% | HOP-62 NSCLC 94.6% | NCI-H460 lung 107% | HOP-92 NSCLC 103% | NCI-H522 lung 88.1% | A549/ATCC NSCLC 87.2% | 786-0 renal 99.5% | COLO 205 colon 104%

CNC(=O)CN1CCC(Oc2cc3c(Nc4cccc(Cl)c4F)ncnc3cc2OC)CC1
inactive: NCI-H23 lung 79.7% | NCI-H226 lung 76.7% | HOP-62 NSCLC 38.3% | NCI-H460 lung 89.9% | HOP-92 NSCLC 25.1% | A549/ATCC NSCLC 28.3% | 786-0 renal 51.8% | COLO 205 colon 61.3%
active: NCI-H322M lung -5.06% | NCI-H522 lung 5.87%

NS(=O)(=O)c1ccc(CCN2C(=O)/C(=C\c3ccc(Cl)cc3)C=C2c2ccc3ccccc3c2)cc1
inactive: NCI-H23 lung 95.4% | NCI-H226 lung 80.8% | NCI-H322M lung 92.4% | HOP-62 NSCLC 72% | NCI-H460 lung 102% | HOP-92 NSCLC 94% | NCI-H522 lung 60.9% | A549/ATCC NSCLC 62% | 786-0 renal 93.4% | COLO 205 colon 100%

Clc1ccc(C(Cn2ccnc2)OCc2ccsc2Cl)c(Cl)c1 (stereo not given)
inactive: NCI-H23 lung 37.9% | NCI-H226 lung 63% | NCI-H322M lung 88.2% | HOP-62 NSCLC 73.6% | NCI-H460 lung 57.7% | HOP-92 NSCLC 28.7% | NCI-H522 lung 35.1% | A549/ATCC NSCLC 56.1% | 786-0 renal 55.6% | COLO 205 colon 62.9%
